Only a selection was taken, and hits are over-represented in it overall.
HT1080-NT tox – kills 2HG-producing HT-1080-NT fibrosarcoma cells; Potency, µM (titrated, usually from 46.1 µM), for inactives: at the top dose activity, negative = less viability, actives largely listed as cytotoxic; 360,000 tested, 1.6% active; HT-1080-NT fibrosarcoma viability, CellTiter-Glo ATP luminescence, 48 h;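 further: NT is the 2HG producing partner of a matched IDH1 knockdown line; potency means the concentration at half of the fitted maximal effect; 0% = DMSO-treated cells and -100% = media-only wells without cells; nearly all actives have a fitted effect of over 55% in size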
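Viability by CellTiter-Glo luminescence after 48 h compound exposure at 37C of HT-1080-NT cells (750/well, RPMI, 5% FBS). % activity scaled between DMSO wells and medium-only wells, then curve-fitted and categorized by curve class.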
ALOX12 inh – inhibitors of human 12S-lipoxygenase ALOX12; purified 12hLO, xylenol orange hydroperoxide absorbance; Potency, µM (titrated, usually from 108 µM), inactives show top-dose activity change, negative = inhibition, usual class: inhibitors; 580,000 tested, 1.1% active; further: potency means the concentration at half of the fitted maximal effect
Target sequence (P18054 whole entry, looked up): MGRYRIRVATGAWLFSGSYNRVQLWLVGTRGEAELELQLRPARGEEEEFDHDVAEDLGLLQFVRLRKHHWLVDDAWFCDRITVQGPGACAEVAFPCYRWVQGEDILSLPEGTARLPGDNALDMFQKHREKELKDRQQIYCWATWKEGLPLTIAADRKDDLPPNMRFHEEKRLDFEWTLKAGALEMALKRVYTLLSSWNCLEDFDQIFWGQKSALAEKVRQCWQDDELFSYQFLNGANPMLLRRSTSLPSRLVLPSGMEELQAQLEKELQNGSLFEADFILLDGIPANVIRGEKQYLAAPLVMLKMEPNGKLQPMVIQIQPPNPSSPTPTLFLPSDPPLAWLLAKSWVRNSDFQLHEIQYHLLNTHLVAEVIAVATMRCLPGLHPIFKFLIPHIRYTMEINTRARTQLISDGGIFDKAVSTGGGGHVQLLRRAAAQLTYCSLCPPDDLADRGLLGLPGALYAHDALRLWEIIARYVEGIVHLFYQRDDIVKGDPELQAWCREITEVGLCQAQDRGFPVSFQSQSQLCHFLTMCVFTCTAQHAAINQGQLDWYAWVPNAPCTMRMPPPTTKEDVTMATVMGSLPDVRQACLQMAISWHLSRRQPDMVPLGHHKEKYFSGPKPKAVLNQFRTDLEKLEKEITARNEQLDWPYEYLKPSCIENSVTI
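Purified human 12hLO (150 nM final) in 25 mM Hepes, 0.01% Triton X-100, pH 7.0 was preincubated 15 min at room temperature with compound. Then 40 uM arachidonic acid was added, 30 min. Hydroperoxide was read by Fe-XO absorbance ratio 573/405 nm.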
IL-1B inflam inh – inflammasome signaling inhibition, IL-1 beta readout | THP-1 LPS/ATP IL-1B secretion, AlphaLISA, 16 h; stronger effect = lower value | activity change, % at 57.5 µM | 360,000 tested, 4.7% active; in the data active means activity change below about -50%; inconclusive means mostly about -30% to -49%
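THP-1 cells pretreated 1 hr with compounds (up to 57.5 uM final), then stimulated with LPS (250 ng/mL final) plus ATP (1.25 mM final); secreted IL-1B measured by AlphaLISA after 16 hr, decreased signal indicating inhibition.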
TDP1 cell CPT – growth inhibition of DT40 Tdp1-/-;hTDP1 cells with camptothecin (screen for TDP1 inhibitors); chicken DT40 Tdp1-/-;hTDP1 cells + 20 nM CPT, ATP luminescence, 48 h; Potency, µM (highest dose often 46.2 µM), for inactives: at the top dose activity change, negative = growth inhibition, usual class: inhibitors; 420,000 tested, 12% active; further: potency means the concentration at half of the fitted maximal effect; nearly all actives have a fitted effect of over 55% in size
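Chicken DT40 Tdp1-/- cells complemented with human TDP1, 400 cells/well, exposed to compounds plus 20 nM camptothecin for at least 48 h at 37 C; viability read as ATP content by CellTiter-Glo luminescence.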
HT1080 IDH1KD tx – kills HT-1080 cells with IDH1 knockdown | Potency, µM (series often up to 46.1 µM), for inactives: top-dose activity, negative = toxicity, hits mostly cytotoxic | HT-1080 IDH1 knockdown viability, ATP luminescence, 48 h | 360,000 tested, 2% active;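 further: potency means the concentration at half of the fitted maximal effect; 0% = DMSO wells and -100% = cell-free medium wells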
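Knockdown cells (IDH1KD HT-1080) received compounds 2 h after plating at 750 cells/well and were kept 48 h at 37 °C in 5% FBS RPMI. A CellTiter-Glo luminescence read gave % activity for curve fitting.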
TDP1 cell noCPT – qHTS for Inhibitors of human tyrosyl-DNA phosphodiesterase 1 (TDP1): qHTS in cells in absence of CPT; AID 686978, 2013; 420,000 tested, 15% active; Potency, µM (titrated, usually from 46.2 µM), without a hit: at the highest dose activity change, negative = growth inhibition, hits mostly inhibitors; DT40 Tdp1-/- hTDP1 cells, no CPT, ATP luminescence, 48 h; further: potency means the concentration at half of the fitted maximal effect; nearly all actives have a fitted effect of over 55% in size
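DT40 Tdp1-/-;hTDP1 cells, no CPT (DMSO vehicle only), 400 cells/well; compounds pin-transferred; ≥48 hr, 37 °C; CellTiter-Glo 30 min RT dark, luminescence read.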
* = called active by the depositor; u = inconclusive; x = not tested or not shown; [ ] = remark or other dose. Unless noted, the call rests on the fitted dose curve; in most records, active means well fitted curve in the direction sought with a large enough effect; inconclusive means small, poorly fitted or top-dose-only effect, or another doubt; inactive means no such curve, though single readings can be large; an effect the other way counts as inactive or inconclusive. Unless noted, on the % scale 0 is the no-effect control and ±100 the full control effect.

SMILES	HT1080-NT tox	ALOX12 inh	IL-1B inflam inh	TDP1 cell CPT	HT1080 IDH1KD tx	TDP1 cell noCPT
O=C(Nc1ccc(N2CCN(C(=O)c3cccs3)CC2)cc1)c1cccnc1	24%	7%	-52*	u	23%	u
COc1cccc2[nH]c3c(N4CCCC(C)C4)ncnc3c12 (stereo unspecified)	5%	2%	-14	u	-4%	23µM*
COc1ccc(Br)cc1CNC(=O)CCCn1c(=O)c2cccn2c2ccccc21	x	-25%	x	u	x	23µM*
COc1ccc(CCC(C)NCC2CCCCC2)cc1 (stereo unspecified)	-23%	-26%	-18	u	-7%	18µM*
Nc1nc(CSc2nnnn2-c2ccccc2)nc2ccccc12	x	7%	x	x	x	x
NC(N)=N/N=C/c1ccc(Cl)cc1Cl	u	-15%	-99*	16µM*	16µM*	23µM*
O=C(N/N=C/C=C/c1ccccc1)c1n[nH]c2c1CCC2	1.8µM*	492%	68	1.6µM*	1.3µM*	0.82µM*
COc1ccc(C(=O)c2c3ccc([N+](=O)[O-])cc3[n+]([O-])n2CCCC(N)=O)cc1	-30%	u	5	9.2µM*	-1%	21µM*
COc1cc(/C=N/N2CCN(C3c4ccccc4-c4ccccc43)CC2)ccc1O	u	11%	0	26µM*	u	23µM*
CC(=O)Nc1ccc(S(=O)(=O)[C@H]2CS(=O)(=O)C[C@@H]2N2CCCCC2)cc1	x	21%	x	x	x	x
C(=NNc1nnn(Cc2ccccc2)n1)c1ccccc1	9.2µM*	0%	42	u	18µM*	u
COc1ccc(C(C#N)=Cc2ccccc2OC)cc1	u	0%	26	6.5µM*	u	5.2µM*
CC(O)(c1cccc(F)c1)c1nc(-c2ccccc2)cs1 (stereo unspecified)	u	10µM*	25	21µM*	u	18µM*
COc1ccc(-c2cc(C(=O)NCC3CCCO3)c3cc(C(C)C)ccc3n2)cc1 (stereo unspecified)	5%	u	u	16µM*	11%	u
CN(C)c1ccc(NC(=O)c2ccc(N3CCOCC3)nc2)cc1	-9%	-14%	u	u	-6%	u
COc1cccc(NC(=O)c2ccc3nc(Cc4ccccc4)oc3c2)c1	x	-24%	x	16µM*	x	16µM*
FC(F)(F)c1cc(CN2CCCC3(CCNCC3)C2)cc(C(F)(F)F)c1	x	11%[57.4 µM]	x	u	x	18µM*
CCc1nc2cccnc2n1-c1ccc(CC(=O)Nc2cccc(C)c2C)cc1	x	-11%	x	u	x	u
COc1ccc(-c2cc(CNS(=O)(=O)c3ccccc3)on2)cc1	-10%	22%	8	-4%	-3%	u
COC(=O)C1CN(C2CCCC2)CCS(=O)(=O)N1Cc1cn(Cc2ccc(C)cc2)nn1 (stereo unspecified)	x	-7%	x	x	x	x
CN(Cc1ccccc1)Cc1c[nH]c2ccccc12	-8%	-29%	u	5.8µM*	0%	21µM*
COc1ncccc1CNC(=O)Nc1nnc(C(C)C)s1	x	0%	x	x	x	x
O=C(Nc1ccc2c(c1)OCO2)c1cc(C2CCCN(C(=O)C3CCCCC3)C2)on1 (stereo unspecified)	-26%	-4%	-22	23µM*	u	u
O=C(NNC1=Nc2cccc3cccc1c23)c1ccc(Br)cc1	0%	u	55	12µM*	-29%	13µM*
CC(NC(=O)CCCN1C(=O)CCn2nc(-c3cn(C)c4ccccc34)cc21)c1ccccc1 (stereo unspecified)	x	-30%	x	u	x	23µM*
SMILES	HT1080-NT tox	ALOX12 inh	IL-1B inflam inh	TDP1 cell CPT	HT1080 IDH1KD tx	TDP1 cell noCPT
COc1cccc(CNC(=O)CCc2cn(Cc3ccccc3Cl)c3ccccc23)c1	x	-25%	x	u	x	18µM*
CCC1CCc2sc(C(=O)N(C)CC(=O)Nc3cccc(OC)c3)cc2C1 (stereo unspecified)	-1%	199%	0	u	1%	u
COc1ccc(CNC(=O)c2ccc(Cn3nc(C)cc3C)o2)cc1	11%	2%	-25	-21%	4%	11%
O=S(=O)(c1ccc(Br)cc1)N1CCn2cccc2C1c1ccc(Br)cc1 (stereo unspecified)	x	-32%	x	u	x	16µM*
COc1ccccc1CC(=O)N[C@H]1CN(S(C)(=O)=O)C[C@@H]1C(C)C	x	19%	x	x	x	x
Fc1ccccc1N1CCN(C(c2ccnc3ccccc23)c2nnnn2-c2ccc3c(c2)OCCO3)CC1 (stereo unspecified)	1%	3%	-7	u	-3%	21µM*
CC(C)COC(=O)N(C)C[C@H]1OCc2cnnn2CCCC(=O)N([C@H](C)CO)C[C@@H]1C	-3%	-5%	14	-20%	0%	13%
CCc1cccc(NC(=O)Cn2c(-c3ccc(F)cc3)cc(C(C)=O)c2C)c1	x	-28%	x	13µM*	x	16µM*
Cc1cccc(N2CCN(C(=O)CCNC(=O)Cn3ccc4ccccc4c3=O)CC2)c1C	0%	-10%	13	u	1%	15µM*
Cc1ccc(S(=O)(=O)N2C[C@H]3[C@H]4C(=O)N(Cc5ccccc5)C(=O)[C@H]4CC(=O)[C@H]3[C@@H]2c2ccccc2Cl)cc1	29%	-8%	-6	-28%	4%	u
CCN1C(=O)COC[C@@H]1[C@H](O)c1ccc(NC(=O)CC(C)(C)C)cc1	x	9%[176 µM]	x	x	x	x
CCCCCCN1C=C/C(=C\C=C(C#N)C#N)c2ccccc21	-3%	-4%	20	u	-15%	23µM*
CCOC(=O)[C@]12CCCC=C1N(CCC1=CCCCC1)C(=O)[C@H](CC(=O)NCc1cccc(C(F)(F)F)c1)C2	u	-28%	-15	18µM*	u	u
Cc1[nH]c2ccccc2c1CC(=O)Nc1ccc(Nc2cccnc2)c(-c2ccc(-c3ccccc3)cc2F)c1	x	2%	x	x	x	x
CCC(=O)N1CCc2cc(Br)cc(S(=O)(=O)N3CCCC(C(=O)Nc4cccc(C)c4C)C3)c21 (stereo unspecified)	x	-22%	x	u	x	u
CCCCCCCCNCCS(=O)(=O)NCCCCCCCC	1%	-27%	0	u	5%	16µM*
COc1cccc(CNC(=O)C(C)n2c(=O)cc(-c3ccccc3)c3c(C)nn(C)c32)c1 (stereo unspecified)	x	-29%	x	u	x	-49%
COc1ccc(C2Cn3cnc(C(=O)N4CCC(C(=O)NC(C)C)CC4)c3CO2)cc1 (stereo unspecified)	x	-1%	x	x	x	x
O=C(NCCc1ccccc1)c1cccc2c(-c3ccc(F)c(F)c3)coc12	-3%	-15%	-10	-44%	-10%	-44%
CCOc1cc2c(cc1OCC)C(c1ccc(OC)c(OC)c1)N(c1ccc(C(=O)O)cc1)C(=O)C2 (stereo unspecified)	0%	1%	-1	27%	-1%	-12%
O=C(CN1C(=O)C(=O)c2ccccc21)c1ccc(Cl)cc1	1%	12%	6	5.8µM*	3%	3.3µM*

Screening results (PubChem BioAssay)
